The results in this text go back to PubChem BioAssay AID463082 (The Scripps Research Institute Molecular Screening Center, 2010).

Hit rate of the full screen: of about 330,000 compounds, about 4,900 (1.5%) were called active.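 The calls were made as follows: active = inhibition above the mean inhibition across the screen plus 3 SD (cut at about 25% in these data); inactive = the rest.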 The sample as a whole holds a higher share of actives than the screen did.

The term inhibition denotes the drop in the measured response relative to a control, in per cent.

Chain of Platelet-activating factor acetylhydrolase (Homo sapiens) (Q13093 whole entry, looked up): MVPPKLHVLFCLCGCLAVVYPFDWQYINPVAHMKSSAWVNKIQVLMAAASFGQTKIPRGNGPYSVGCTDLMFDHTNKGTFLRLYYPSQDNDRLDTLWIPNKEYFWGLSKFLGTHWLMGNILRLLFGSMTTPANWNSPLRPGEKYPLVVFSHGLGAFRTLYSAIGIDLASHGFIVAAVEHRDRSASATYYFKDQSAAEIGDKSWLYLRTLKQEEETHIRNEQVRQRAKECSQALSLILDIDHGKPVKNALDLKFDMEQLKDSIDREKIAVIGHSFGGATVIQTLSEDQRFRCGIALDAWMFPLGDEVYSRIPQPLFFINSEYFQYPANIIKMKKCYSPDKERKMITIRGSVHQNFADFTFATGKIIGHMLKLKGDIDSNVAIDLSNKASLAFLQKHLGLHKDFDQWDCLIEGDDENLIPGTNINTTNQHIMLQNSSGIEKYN

The experiment has as its target Platelet-activating factor acetylhydrolase (Homo sapiens) (UniProt Q13093). Nature of the experiment: inhibition of plasma PAF acetylhydrolase – biochemical, fluorescence polarization, human, primary screen (AID 463082).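 Also: inhibitors block binding of the rhodamine activity-based probe so polarization drops; 0% = enzyme with DMSO and 100% = wells lacking pPAFAH.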 The conditions noted are these: recombinant pPAFAH, FP-rhodamine probe fluorescence polarization; at 3.39 µM; stronger effect = higher value.
`Cc1ccc(-n2nc3ccc(NC(=O)/C=C/c4ccco4)cc3n2)cc1C`: the inhibition is -3.71% (inactive).

As to `CCc1cccc(C)c1NC(=O)COC(=O)CC1CCCC1`, the inhibition is 31.2% (active).

Turning to `CCCCNC(=O)C1CCC(=O)N1CCc1ccccc1` (stereo not drawn), the inhibition was 3.82% (inactive).

`COc1ccc(NC(=O)CNC(=O)Cc2ccccc2)cc1OC`: the inhibition is 1.61% (inactive).

In the case of `CCS(=O)(=O)c1ccc(-c2cccc(NC(=O)c3ccc(Br)o3)c2)nn1`, the inhibition was -0.56% (inactive).

For `O=C(COC(=O)c1ncc(Cl)c(Cl)c1Cl)NCc1ccccc1`, the inhibition was 14.3% (inactive).

With `Cc1nnc(SCC(=O)Nc2cccc(N)c2)n1-c1ccccc1`, the inhibition is 6.08% (inactive).

`CC1(OC(=O)C2CCCC2)C(=O)C=C2C=C(c3ccc(C#N)cc3)OC=C2C1=O` (stereo not drawn): the inhibition is 52.5% (active).

As for `CCCn1nc(C(=O)OCc2nc(N)nc(Nc3ccccc3C)n2)c2ccccc2c1=O`, the inhibition was -2.36% (inactive).

Turning to `Cc1ccsc1C(=O)OCC(=O)NCCc1ccccc1`, the inhibition was 2.4% (inactive).

With `COc1ccc(NC(=O)C(NC(C)=O)C(=O)NCc2ccccc2Cl)cc1` (stereo not drawn), the inhibition is -2.3% (inactive).

For the molecule `COC(=O)c1onc(-c2c(OC)cc(OC)cc2OC)c1C(=O)OC`, the inhibition was -0.73% (inactive).

For `Cc1nn(CC(=O)N/N=C/c2ccc(F)cc2)c(C)c1[N+](=O)[O-]`, the inhibition is -6.43% (inactive).

Turning to `O=C(CCCN1C(=O)/C(=C/c2ccco2)SC1=S)Nc1ccccc1`, the inhibition is 25.9% (active).

As to `O=C(O)c1cc2c(cc1NC(=O)c1c(F)cccc1Cl)OCCCO2`, the inhibition was -0.94% (inactive).

For the molecule `CCOc1ccc(N(C)S(=O)(=O)c2cnc[nH]2)cc1`, the inhibition is 4.67% (inactive).

Turning to `COCC1CCCN(Cc2nc(-c3ccc4c(c3)OCO4)no2)C1` (stereo not drawn), the inhibition was 0.91% (inactive).

On to `Cc1ccc2c(c1)nnc1nnc(SCC(=O)O)n12`, for which the inhibition was 2.74% (inactive).

`O=C(COc1ccc(/C=N/NS(=O)(=O)c2ccccc2)cc1)NCCc1ccccc1`: the inhibition was 4.79% (inactive).

Consider `N#CC1=C(N)Oc2c(sc3ccccc23)C1c1ccco1` (stereo not drawn), for which the inhibition is 26.5% (active).

As for `O=C(N/N=C/c1cccnc1)c1ccc(NC(=O)c2ccc(F)cc2)cc1`, the inhibition was -2.91% (inactive).

Consider `COc1ccc(N2CCN(C3CC(=O)N(c4ccc5c(c4)OCCO5)C3=O)CC2)cc1` (stereo not drawn), for which the inhibition was -4.08% (inactive).

As for `C=CCOc1ccc(/C=C2\SC(=S)N(CCC(=O)O)C2=O)cc1`, the inhibition is 10.2% (inactive).

As to `Cc1ccc(N=C2NC(=O)/C(=C/C=C/c3ccco3)S2)cc1C`, the inhibition was 57.3% (active).

Regarding `CCCCN(C)CCC(=O)Nc1ccc(Cl)cc1`, the inhibition was 1.11% (inactive).

On to `CCCc1ccc(C(=O)[C@@H]2[C@@H](C(C)=O)N3c4ccc(F)cc4C=C[C@@H]3[C@@]23C(=O)Nc2ccccc23)cc1`, for which the inhibition is 2.89% (inactive).

For the molecule `Cn1nccc1NC(=O)Nc1ccc(OC(F)(F)F)cc1`, the inhibition was -4.08% (inactive).

Regarding `CC(=O)Nc1cccc(C(=O)OCC(=O)Nc2nnc(-c3ccccc3)o2)c1`, the inhibition was 5.98% (inactive).

Take `CCCc1cc(=O)[nH]c(SCC(=O)c2c(N)n(CC(C)C)c(=O)n(C)c2=O)n1`: the inhibition was 0.06% (inactive).

In the case of `CS(=O)(=O)N1CCCC(C(=O)Nc2ccccc2C(F)(F)F)C1` (stereo not drawn), the inhibition was -1.76% (inactive).

Turning to `O=C(O)c1cccc(NC(=S)N/N=C/c2c[nH]c3ccccc23)c1`, the inhibition is 26.4% (active).

On to `COc1ccccc1C(=O)NCC(=O)NCCSc1ccc(Br)cc1`, for which the inhibition was 28.6% (active).

As to `Cc1nn(C)cc1C(=O)c1ccccc1`, the inhibition is -11.2% (inactive).

As to `Cc1ccn2c(=O)nc(SCC(=O)NCc3ccc(F)cc3)nc2c1`, the inhibition is 26.8% (active).

As for `O=C(COC(=O)CC1CC2CCC1C2)NC(=O)NC1CCCC1` (stereo not drawn), the inhibition was 2.89% (inactive).

In the case of `O=C(O)c1ccc(N/N=C/c2ccc3ncccc3c2)cc1`, the inhibition was 4.87% (inactive).

As for `CSc1ccc(S(=O)(=O)Nc2cccc(F)c2)cc1`, the inhibition was 32.8% (active).

As for `O=C(COc1ccc(S(=O)(=O)NCCc2ccccc2)cc1)N1CCCC1`, the inhibition was 26.8% (active).

With `Cc1ccc(C)c(S(=O)(=O)Nc2cc(C)on2)c1`, the inhibition was -1.93% (inactive).

Turning to `COc1ccc(CNC(=O)Cc2ccc(-c3ccccc3)cc2)cc1OC`, the inhibition is 31.1% (active).

For the molecule `O=C(COC(=O)Cc1ccc(F)cc1)Nc1cc(S(=O)(=O)N2CCOCC2)ccc1N1CCCC1`, the inhibition is 31% (active).

As to `Cc1ccc(N(C(=O)CNC(=O)c2ccco2)C(C(=O)NC2CCCC2)c2ccncc2)cc1` (stereo not drawn), the inhibition was 3.58% (inactive).

On to `CN(CC(=O)Nc1ccc(OC(F)(F)F)cc1)C(=O)C1CCC1`, for which the inhibition is 2.02% (inactive).

As for `Cc1cc(C)cc(N(CC(=O)NC2CCCC2)C(=O)CCC(=O)Nc2nccs2)c1`, the inhibition was 1.33% (inactive).

Regarding `N#CC1=C(N)Oc2cc(O)ccc2C1C1CCCCC1` (stereo not drawn), the inhibition was 2.82% (inactive).

For `CCCN1CC=C2C(C#N)=C(N)C(C#N)(C#N)C(c3cc(OC)ccc3OC)C2C1` (stereo not drawn), the inhibition was 0.59% (inactive).

Take `COc1ccccc1NC(=O)CCN1CCN(c2ccc(Cl)cc2)CC1`: the inhibition is 6.99% (inactive).

For the molecule `COc1ccc(/C=N/NC(=O)c2ccc3c(c2)OCCO3)c(OC)c1`, the inhibition is 11.5% (inactive).

In the case of `Cc1ccccc1-n1c(SCC(=O)Nc2cccc3ccccc23)nc(O)cc1=O`, the inhibition was 45.7% (active).

As to `COc1ccc(S(=O)(=O)N(C)C[C@@H]2Oc3ccc(NC(=O)Nc4c(C)noc4C)cc3C(=O)N([C@H](C)CO)C[C@@H]2C)cc1`, the inhibition is 1.97% (inactive).

`COC(=O)c1ccc(C(NC(=O)OCc2ccccc2)/C(F)=C/[C@@H](C)C(=O)O)cc1` (stereo partly drawn): the inhibition is 6.41% (inactive).

For the molecule `CCc1ccc(CN2C(=O)c3ccccc3C2C(=O)NCC2CCCO2)cc1` (stereo not drawn), the inhibition is 7.1% (inactive).

For `CC(C)C(C)(C#N)NC(=O)CSc1nncn1-c1ccccc1` (stereo not drawn), the inhibition is 3.15% (inactive).

`COc1ccc(/C=C/C(=O)c2ccc(NS(=O)(=O)c3ccc(C)cc3)cc2)cc1O`: the inhibition was 23.6% (inactive).

As for `Cc1noc(C)c1C(=O)OC(C)C(=O)Nc1ccc2c(c1)OCO2` (stereo not drawn), the inhibition is 1.18% (inactive).

Consider `CCOc1ccc(S(=O)(=O)Nc2ccc(C(=O)NCCCN3CCCC3=O)cc2)cc1`, for which the inhibition was -4.42% (inactive).

Consider `CCN1CCN(C(=O)C2CCN(S(=O)(=O)c3cc(Cl)ccc3Cl)CC2)CC1`, for which the inhibition was 3.87% (inactive).

`OCCC1CN(Cc2cccc(O)c2)CCN1CCc1ccccc1` (stereo not drawn): the inhibition is -5.11% (inactive).
